# According to PubChem BioAssay (NCATS):
# Inconclusive results are not listed. Where a call stands in place of a potency, no number is given. Activity calls are given as the source filed them. Unless noted, calls follow the shape of the dose curve; as a rule, active = well fitted curve in the direction sought with a large enough effect; inconclusive = small, poorly fitted or top-dose-only effect, or another doubt; inactive = no such curve, though single readings can be large; an effect the other way counts as inactive or inconclusive.
# Columns and labels:
# [1] = qHTS assay for measurement of the activity of small molecule inhibitors on Zika virus induced Caspase-3 activity in human iPSC derived neural progenitor cells (hNPCs) (AID 1224857); also: nearly all actives have a fitted effect of over 65% in size; also: potency is read from the fitted curve at half-maximal effect
# Procedure, shortened: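 After overnight (16–20 h) culture at 350 cells/well, hNPCs get compound, then ZIKV 2 FFU/cell one hour later. Six hours on, Caspase-Glo 3/7 is added and luminescence measured.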
# [2] = qHTS assay for measurement of the activity of small molecule inhibitors on Zika virus induced Caspase-3 activity in human astrocytoma cells (AID 1224859); also: potency is read from the fitted curve at half-maximal effect
# Procedure, shortened: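 Inhibition of Zika-induced caspase-3/7 activity: SNB-19 cells, 1 h compound pretreatment, ZIKV 2 FFU/cell for 6 h at 37 C, Caspase-Glo luminescence read-out.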
# [3] = qHTS assay to identify small molecule inhibitors of chordoma cells - UCH-1 (AID 1259355); also: nearly all actives have a fitted effect of over 55% in size
# Procedure, shortened: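 Screening used approved and investigational drugs in 15-point titration against 800 seeded cells per well. A fixed combination of auranofin with camptothecin, doxorubicin, rubitecan and topotecan followed compound addition, and growth was scored by CellTiter-Glo after 48hr.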
# [4] = Identifying Small Molecule Inhibitors of Pancreatic Cancer Stem Cells (SN12C, Adherent) (AID 1259358);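 also: cell survival measured after 48 h of compound exposure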
# Description: Progenitor-like cancer cells, often referred to as cancer stem cells (CSC), are believed to be the drivers of therapeutic resistance and rapid recurrence. CSCs are postulated to reside in specific niches characterized by low oxygen tension, limited nutrient supply, and high redox load. Selectively targeting CSC, alone or in combination with cytotoxic agents, as a means to produce durable remissions is an appealing concept. Modeling these cells in in vitro setting is an important step in finding new therapies and/or targets. Multiple reports highlight that forcing cells in culture into 3-dimensionaly architectures (spheroids) re-establishes key progenitor-like transcriptional signatures. Pancreatic cancer is among the diseases with the most dismal outlook which is driven, largely, by recurance following front-line therapies. […]
# Multicellular tumor spheroids from Panc1, MiaPaCa-2, and the primary low-passage tissue culture line SB.06 were seeded in stem cell media (SCM) in nonadherent 6-well plates coated with hydrogel (Corning Life Sciences, Chelmsford, Mass) and pancreatic spheres generated for 14 days before screening. […] Plates were incubated at room temperature for 10 minutes prior to reading the luminescence on the Viewlux (PerkinElmer). […]
# [5] = qHTS profiling of the MIPE4 collection as inhibitors of Plasmodium falciparum (3D7) proliferation (AID 743344; call rule not given here); conditions: P. falciparum 3D7 in erythrocytes, SYBR Green DNA fluorescence, 72 h; at 28.5 µM (top of the series)
# Procedure, shortened: (§1)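 Parasite DNA was quantified by SYBR Green I fluorescence (ex 485, em 535 nm) after overnight lysis in saponin/Triton buffer at room temperature. Cultures at 0.3% parasitemia and 2.5% hematocrit were first exposed to compound for 72 h at 37 C; signals were normalised to artemisinin (0.29 uM) and vehicle wells.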
# [6] = qHTS profiling of the MIPE4 collection as inhibitors of Plasmodium falciparum (DD2) proliferation (AID 743345; call rule not given here); conditions: P. falciparum Dd2 in erythrocytes, SYBR Green DNA, 72 h; at 28.5 µM (top of the series)
# Procedure, shortened: as §1
# [7] = qHTS profiling of the MIPE4 collection as inhibitors of Plasmodium falciparum (DD2) proliferation (Rep 2) (AID 743346; call rule not given here); conditions: P. falciparum Dd2 in erythrocytes, SYBR Green DNA, 72 h; at 28.5 µM (top of the series)
# Procedure, shortened: as §1
# [8] = qHTS profiling of the MIPE4 collection as inhibitors of Plasmodium falciparum (HB3) proliferation (AID 743347; call rule not given here); conditions: P. falciparum HB3 in erythrocytes, SYBR Green DNA, 72 h; at 28.5 µM (top of the series)
# Procedure, shortened: as §1
# [9] = qHTS assay to identify small molecule inhibitors of chordoma cells - UCH-2 (AID 1259356)
smiles,measurement,setting,value
C#C[C@]1(O)CC[C@H]2[C@@H]3CCC4=Cc5oncc5CC4(C)[C@H]3CCC21C (some centres not stated),Potency,[1],inactive
same,Potency,[2],inactive
COC1=C(OC)C(=O)c2ccccc2C1=O,Potency,[1],inactive
same,Potency,[2],inactive
CN(C)c1nc(N)c(C(=O)N=C(N)N)nc1Cl,Potency,[1],inactive
same,Potency,[2],inactive
CCCN(CC1CC1)c1nc(C)nc(Nc2c(Cl)cc(Cl)cc2Cl)c1Cl,Potency,[2],inactive
CN1CC(=O)N/C1=N/C(=O)Nc1cccc(Cl)c1,Potency,[1],11.2 µM (active)
same,Potency,[3],inactive
same,Potency,[4],inactive
O=Nc1ccc2oc(=O)ccc2c1,Potency,[2],inactive
Nc1ccc(O)c([N+](=O)[O-])c1,Potency,[2],inactive
COc1cc(C(O)CO)ccc1OS(=O)(=O)O (configuration not stated),Potency,[2],inactive
CCCCCCCCCCCCOCCO,Potency,[2],inactive
O=C(O)Cc1ccc2c(c1)C(=O)c1ccccc1CO2,Potency,[2],inactive
OC[C@H]1O[C@@H](n2cnc3c(NC4CCCC4)ncnc32)[C@H](O)[C@@H]1O,Potency,[2],inactive
Ic1ccc(N2CCN(Cc3c[nH]c4ncccc34)CC2)cc1,Potency,[2],inactive
O=C(Nc1cccc(C(=O)Nc2ccc(S(=O)(=O)O)c3cc(S(=O)(=O)O)cc(S(=O)(=O)O)c23)c1)Nc1cccc(C(=O)Nc2ccc(S(=O)(=O)O)c3cc(S(=O)(=O)O)cc(S(=O)(=O)O)c23)c1,"parasite growth, % of DMSO control",[5],84.7%
same,"parasite growth remaining, % of DMSO control (lower = more inhibition)",[6],91.3%
same,"parasite growth, % of control (lower = inhibition)",[7],111%
same,"growth, % of control",[8],83.4%
same,Potency,[1],inactive
Nc1nc(Cl)nc2c1ncn2[C@@H]1O[C@H](COP(=O)(O)OP(=O)(O)OP(=O)(O)O)[C@@H](O)[C@H]1O,Potency,[2],inactive
O=C(O)CC1CCCc2ccccc2C1O (configuration not stated),Potency,[2],inactive
S=C(S)OC1CC2CC1C1CCCC21 (configuration not stated),Potency,[1],inactive
same,Potency,[2],inactive
N=C1N=C(N)c2cc3ccccc3cc21,Potency,[2],inactive
CCCCCCCCCCCCCCCCCC(=O)O,Potency,[1],inactive
same,Potency,[3],inactive
CC(C(=O)O)c1ccc(C(=O)c2cccs2)cc1 (configuration not stated),Potency,[1],22.4 µM (active)
same,Potency,[3],inactive
same,Potency,[9],inactive
Fc1ccc(C(OCCCc2cnc[nH]2)c2ccc(F)cc2)cc1,Potency,[1],inactive
same,Potency,[2],inactive
CN(C)c1ccc(N=NS(=O)(=O)O)cc1,Potency,[2],inactive
CC(=O)/C=C1\C(=O)N(C)c2ccccc21,Potency,[2],inactive
NC[C@@H]1O[C@H](C23CC4CC(CC(C4)C2)C3)Cc2c1ccc(O)c2O,Potency,[2],inactive
CCCCCCCCCCCC(=O)[O][Sn]([CH2]CCC)([CH2]CCC)[O]C(=O)CCCCCCCCCCC,Potency,[2],inactive
CC12C(=O)OC(=O)C1(C)C1CCC2O1 (configuration not stated),Potency,[1],inactive
same,Potency,[2],inactive
O=C1NC(=O)/C(=C/c2ccc3nccnc3c2)S1,Potency,[2],inactive
O=c1[nH]c2cc(C(F)(F)F)ccc2n1-c1cc(C(F)(F)F)ccc1O,Potency,[2],inactive
COc1ccc(NC(=O)/C=C/c2ccc(Cl)cc2)cc1,Potency,[2],5.62 µM (active)
Clc1ccccc1-c1nc(-c2ccncc2)no1,Potency,[1],inactive
same,Potency,[3],inactive
CSc1ccccc1N1CCN(CCCCCC(=O)NC2CCCc3ccccc32)CC1 (configuration not stated),Potency,[1],inactive
same,Potency,[2],inactive
Cc1c(C(=O)O)c(O)cc2c1C(=O)c1c(O)c([C@@H]3O[C@H](CO)[C@@H](O)[C@H](O)[C@H]3O)c(O)c(O)c1C2=O,Potency,[2],inactive
OCC1O[C@H]([S-])[C@H](O)[C@@H](O)[C@@H]1O.[Au+] (some centres not stated),Potency,[2],inactive
CO/S(=N\S(=O)(=O)c1ccc(Cl)cc1)c1ccc([N+](=O)[O-])cc1 (configuration not stated),Potency,[2],inactive
N#C/C(=C\c1ccc(-c2cc(Cl)ccc2Cl)o1)C(=O)Nc1cccc2ncccc12,Potency,[1],inactive
same,Potency,[2],inactive
CO[C@@]1(NC(=O)Cc2cccs2)C(=O)N2C(C(=O)O)=C(COC(N)=O)CS[C@@H]21,Potency,[2],inactive
CNc1ncnc2c1ncn2[C@@H]1O[C@H](CO)[C@@H](O)[C@H]1O,Potency,[2],inactive
C#CC1(O)CC[C@H]2[C@@H]3CCC4=CCCC[C@@H]4[C@H]3CC[C@@]21C (some centres not stated),Potency,[1],inactive
same,Potency,[3],inactive
O=C(Nc1ccc(C(=O)O)c(O)c1)c1ccccc1,Potency,[1],inactive
same,Potency,[3],inactive
COc1ccnc2c1CCCCC2S(=O)c1nc2ccccc2[nH]1 (configuration not stated),Potency,[2],inactive
CO/N=C(\C(=O)N[C@@H]1C(=O)N2C(C(=O)O)=C(COC(C)=O)CS[C@H]12)c1csc(N)n1 (stereo in doubt),Potency,[1],inactive
same,Potency,[3],inactive
Oc1c(Br)cc(Br)c2cccnc12,Potency,[1],inactive
same,Potency,[3],inactive
CN(C)CCC(c1ccc(Cl)cc1)c1ccccn1 (configuration not stated),"parasite growth, % of DMSO control",[5],105%
same,"parasite growth remaining, % of DMSO control (lower = more inhibition)",[6],70.9%
same,"parasite growth, % of control (lower = inhibition)",[7],38.1%
same,"growth, % of control",[8],78.9%
same,Potency,[1],inactive
same,Potency,[2],inactive
NC(=S)c1ccc[n+]([C@@H]2O[C@@H](COP(=O)([O-])OP(=O)(O)OC[C@H]3O[C@@H](n4cnc5c(N)ncnc54)[C@H](OP(=O)(O)O)[C@@H]3O)C(O)C2O)c1 (some centres not stated),Potency,[2],inactive
CO/N=C(\C(=O)N[C@@H]1C(=O)N2C(C(=O)O)=C(COC(C)=O)CS[C@H]12)c1csc(N)n1,Potency,[2],inactive
CCCC1(C)C(C#N)(C#N)C1(C#N)C#N,Potency,[2],inactive
